Experimental data: PubChem BioAssay (NCATS)
Inconclusive results are not listed. The source made the active and inactive calls. Unless noted, calls follow the shape of the dose curve; as a rule, active = well fitted curve in the direction sought with a large enough effect; inconclusive = small, poorly fitted or top-dose-only effect, or another doubt; inactive = no such curve, though single readings can be large; an effect the other way counts as inactive or inconclusive.

Legend:
[1] = qHTS for differential inhibitors of proliferation of Plasmodium falciparum line 7G8 (AID 1815); conditions: Plasmodium falciparum 7G8 proliferation inhibition; series mostly up to 28.7 µM;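 also: parasite growth measured after three days of incubation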; also: potency is read from the fitted curve at half-maximal effect
[2] = qHTS for differential inhibitors of proliferation of Plasmodium falciparum line GB4 (AID 1816); conditions: Potency: Plasmodium falciparum GB4 proliferation inhibition; series mostly up to 28.7 µM;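 also: parasite growth measured after 72 h incubation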; also: potency is read from the fitted curve at half-maximal effect
[3] = qHTS for differential inhibitors of proliferation of Plasmodium falciparum line 3D7 (AID 1876); also: potency is read from the fitted curve at half-maximal effect; conditions: P. falciparum 3D7 proliferation inhibition; series mostly up to 28.7 µM
[4] = qHTS for differential inhibitors of proliferation of Plasmodium falciparum line D10 (AID 1877); conditions: series mostly up to 28.7 µM;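 also: parasites grown with compound for 72 h before DNA staining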; also: potency is read from the fitted curve at half-maximal effect
[5] = qHTS for differential inhibitors of proliferation of Plasmodium falciparum line Dd2 (AID 1882); conditions: Potency: Plasmodium falciparum Dd2 proliferation inhibition; series mostly up to 28.7 µM; also: nearly all actives have a fitted effect of over 65% in size; also: potency is read from the fitted curve at half-maximal effect
Summary of the method: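 SYBR Green DNA fluorescence (ex 485, em 535 nm) after overnight lysis quantifies parasite growth; compound exposure lasted 72 h at 37 C on infected red cells at 2.5% hematocrit, 0.3% parasitemia (final). Artemisinin 0.29 uM and vehicle wells define normalization.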

[6] = qHTS for differential inhibitors of proliferation of Plasmodium falciparum line W2 (AID 1883); conditions: Potency: Plasmodium falciparum W2 proliferation inhibition; series mostly up to 28.7 µM;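 also: parasites grown with compound for 72 h before lysis and staining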; also: potency is read from the fitted curve at half-maximal effect
[7] = qHTS for differential inhibitors of proliferation of Plasmodium falciparum line HB3 (AID 1886); conditions: Potency: Plasmodium falciparum HB3 proliferation inhibition; series mostly up to 28.7 µM;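 also: parasites grown with compound for 72 h before SYBR Green readout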; also: potency is read from the fitted curve at half-maximal effect
[8] = qHTS Assay for Modulators of Human Peripheral Myelin Protein 22 (PMP22) Expression/Activity (AID 1967; active = well fitted curve in the direction sought with a large enough effect in the signal ratio; the % refers to the signal ratio); conditions: Cell-based PMP22 reporter, dual-color luciferase ratio, mouse Pmp22 promoter in mouse Schwann cells; series mostly up to 115 µM
Summary of the method: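 Mouse MSC80 Schwann cells carrying Pmp22 promoter–green click beetle luciferase plus EF-alpha–red luciferase control, dosed 24 h at 37 °C. Dual-filter luminescence, overlap-corrected; %Activity from green/red ratio normalised to untreated cells, concentration-response curves fitted.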

[9] = target: Ferritin light chain (Equus caballus) (UniProt P02791); test: qHTS Validation Assay for Identification of Novel General Anesthetics (AID 2323); conditions: horse apoferritin, anesthetic-site fluorescent probe displacement; series mostly up to 76.9 µM
Ferritin light chain (Equus caballus), sequence (P02791 2-175 limits assumed): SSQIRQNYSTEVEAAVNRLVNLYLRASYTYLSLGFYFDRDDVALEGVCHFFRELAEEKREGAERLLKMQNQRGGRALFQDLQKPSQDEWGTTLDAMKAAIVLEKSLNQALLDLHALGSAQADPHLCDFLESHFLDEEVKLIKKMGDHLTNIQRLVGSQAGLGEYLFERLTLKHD
Summary of the method: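 Horse-spleen apoferritin (10 uM) in PBS with 50% saturated 1-aminoanthracene; compounds pin-transferred, 10 min at room temperature. Fluorescence read at 380/535 nm, normalized to free 1-AMA and 1-AMA/apoferritin values; four-parameter Hill fit.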

Measured: Potency

C/C(O)=C(\C#N)C(=O)Nc1cc(Br)ccc1Br
inactive: all assays above

N[C@@]1(C(=O)O)CC[C@@H](C(=O)O)C1
inactive: all assays above

CCCCCCC(C)(C)c1ccc([C@@H]2C[C@H](O)CC[C@H]2CCCO)c(O)c1
active: [1] 1.78 µM | [2] 2.24 µM | [3] 5.01 µM | [4] 7.94 µM | [5] 4.47 µM | [6] 2.24 µM | [7] 2.82 µM

NC(=O)CI
not listed: [8] | [9]
inactive: all other assays above

Cc1c2ccncc2c(C)c2c1[nH]c1ccccc12
active: [1] 0.794 µM | [2] 0.398 µM | [3] 0.447 µM | [4] 2 µM | [5] 1.12 µM | [6] 0.708 µM | [7] 1.41 µM
inactive: [9]

CC(N)Cc1c[nH]c2ccc(O)cc12 (stereo unspecified)
inactive: all assays above

CCCN(CCC)[C@H]1CCc2c(F)ccc(O)c2C1
active: [1] 1 µM | [2] 0.501 µM | [3] 2 µM | [4] 2.24 µM | [5] 1.26 µM | [6] 0.447 µM | [7] 1.41 µM
inactive: [9]

COc1ccc2c(c1)/C(=C/c1cnc[nH]1)C(=O)N2
active: [1] 7.08 µM | [2] 8.91 µM | [3] 12.6 µM | [4] 14.1 µM | [5] 12.6 µM | [6] 7.08 µM | [7] 12.6 µM

CCN(CC)c1ncnc2c1ncn2[C@@H]1O[C@H](COP(=O)(O)OP(=O)(O)C(Br)(Br)P(=O)(O)O)[C@@H](O)[C@H]1O
inactive: all assays above

O=P(O)(O)C(Cl)(Cl)P(=O)(O)O
inactive: all assays above

C#CCN[C@H](C)Cc1ccccc1
inactive: all assays above

CN1CC[C@@]2(C)c3cc(O)ccc3N(C)C12 (stereo partly specified)
inactive: [9]
active: [1] 12.6 µM | [2] 11.2 µM | [3] 11.2 µM | [4] 14.1 µM | [5] 12.6 µM | [6] 12.6 µM | [7] 8.91 µM

N[C@@H](Cn1oc(=O)[nH]c1=O)C(=O)O
inactive: all assays above

C=CCN1C[C@@H](C)N([C@H](c2ccc(C(=O)N(CC)CC)cc2)c2cccc(OC)c2)C[C@@H]1C
active: [1] 2.82 µM | [2] 3.98 µM | [3] 3.16 µM | [4] 7.08 µM | [5] 8.91 µM | [6] 3.16 µM | [7] 4.47 µM

CC(=O)c1c(O)c(C)c(O)c(Cc2c(O)c3c(c(C(=O)/C=C/c4ccccc4)c2O)OC(C)(C)C=C3)c1O
active: [1] 3.16 µM | [2] 3.16 µM | [3] 3.98 µM | [4] 10 µM | [5] 7.94 µM | [6] 3.55 µM | [7] 5.62 µM

O=C1C=CC(=O)C=C1
inactive: all assays above

CC(=O)NBr
inactive: all assays above

CCS(=O)(=O)Nc1cccc(C(=C2CCCCC2)c2cnc[nH]2)c1
active: [1] 7.08 µM | [2] 12.6 µM | [3] 11.2 µM | [4] 14.1 µM | [5] 10 µM | [6] 8.91 µM | [7] 12.6 µM

Cc1o[nH]c(=O)c1CC(N)C(=O)O (stereo unspecified)
inactive: all assays above

CC(C)CC(NP(=O)(O)O[C@@H]1O[C@@H](C)[C@H](O)[C@@H](O)[C@H]1O)C(=O)NC(Cc1c[nH]c2ccccc12)C(=O)O (stereo partly specified)
inactive: all assays above

CO[C@H]1CC=C2CCN3CCC4=C(CC(=O)OC4)[C@]23C1
inactive: all assays above

NC(C(=O)O)c1cc(=O)[nH]o1 (stereo unspecified)
inactive: all assays above

C[C@H](Cc1ccc2c(c1)OC(C(=O)O)(C(=O)O)O2)NC[C@H](O)c1cccc(Cl)c1
inactive: all assays above

C[N+](C)(C)CCOC(=O)CBr
inactive: all assays above

C[N+]1(C)C2CCC1CC(OC(=O)c1c[nH]c3ccccc13)C2 (stereo unspecified)
active: [1] 11.2 µM | [2] 12.6 µM | [3] 14.1 µM | [4] 12.6 µM | [5] 12.6 µM | [6] 7.94 µM | [7] 14.1 µM

Cc1[nH]c2ccc(O)cc2c1CCN
inactive: all assays above

CCCN(CCC)C1CCc2cccc(O)c2C1 (stereo unspecified)
inactive: all assays above

CC(C)(C)c1cc(C=C(C#N)C#N)cc(C(C)(C)C)c1O
active: [1] 1.12 µM | [2] 0.891 µM | [3] 0.708 µM | [4] 1.12 µM | [5] 0.891 µM | [6] 0.355 µM | [7] 1 µM

Ic1ccccc1CNC1C2CCN(CC2)C1C(c1ccccc1)c1ccccc1 (stereo unspecified)
active: [1] 7.08 µM | [2] 5.01 µM | [3] 5.01 µM | [4] 11.2 µM | [5] 3.16 µM | [6] 1.41 µM | [7] 11.2 µM

NC(CCCCCP(=O)(O)O)C(=O)O (stereo unspecified)
inactive: all assays above

C=CCN1CC[C@]23c4c5ccc(O)c4O[C@@H]2/C(=N/N=C2\CC[C@@]4(O)C6Cc7ccc(O)c8c7[C@@]4(CCN6CC=C)[C@@H]2O8)CC[C@@]3(O)C1C5
active: [1] 2.51 µM | [2] 3.16 µM | [3] 2.24 µM | [4] 2.82 µM | [5] 8.91 µM | [6] 2.51 µM | [7] 2.82 µM

NNC(N)=O
inactive: all assays above

C[C@@H]1O[C@H](C[N+](C)(C)C)CS1
inactive: all assays above

COc1ccc2[nH]cc(CCN)c2c1
not listed: [8]
inactive: all other assays above

NCCCP(=O)(O)O
not listed: [8]
inactive: all other assays above

NC(=O)COc1c(F)cc(SCCNS(=O)(=O)c2ccccc2)cc1F
not listed: [6] | [8]
inactive: all other assays above

Oc1ccc2c3c1O[C@H]1c4oc5ccccc5c4C[C@@]4(O)C(C2)N(CC2CC2)CCC314 (stereo partly specified)
inactive: [9]
active: [1] 8.91 µM | [2] 3.16 µM | [3] 7.94 µM | [4] 12.6 µM | [5] 10 µM | [6] 3.16 µM | [7] 11.2 µM

CC1OC1P(=O)(O)O (stereo unspecified)
not listed: [8]
inactive: all other assays above

O=[N+]([O-])c1cc(O)c(O)c([N+](=O)[O-])c1
not listed: [8]
inactive: all other assays above

CCCCCCCCCCCCCC(=O)O[C@@H]1[C@@H](C)[C@@]2(O)[C@@H](C=C(CO)C[C@@]3(O)C(=O)C(C)=C[C@@H]23)C2C(C)(C)[C@@]21OC(C)=O (stereo partly specified)
active: [1] 5.62 µM | [2] 11.2 µM | [3] 10 µM | [4] 11.2 µM | [6] 7.08 µM | [7] 12.6 µM

CC(C)(C)c1o[nH]c(=O)c1CC(N)C(=O)O (stereo unspecified)
not listed: [6]
inactive: all other assays above

NNC(=O)c1ccc(O)cc1
not listed: [8]
inactive: all other assays above

C=CCN1CC[C@]23c4c5ccc(O)c4O[C@H]2/C(=N/NC(=O)c2ccccc2)CC[C@@]3(O)[C@H]1C5
active: [1] 10 µM | [2] 8.91 µM | [3] 10 µM | [4] 3.16 µM | [6] 3.16 µM | [7] 11.2 µM
inactive: [8] | [9]
